PubChem BioAssay (Tox21)
Records with an inconclusive call do not appear. Entries that show only a call come without a potency. Calls of active or inactive are those of the source. Calls follow the shape of the dose curve; as a rule, active = well fitted cell-killing curve with a large enough effect in the repeat runs; inconclusive = weak or mixed curves, or effect the other way; inactive = no such curve, though single readings can be large or run the other way.

Test: Caspase-3/7 induction in CHO-K1 cells by small molecules, qHTS cell viability counter screen (AID 1346979); also: nearly all actives have a fitted effect of over 35% in size
Settings: CellTiter-Fluor fluorescence, 17 h; series mostly up to 92.4 µM
Description: National Center for Advancing Translational Sciences [NCATS]
NIH Chemical Genomics Center [NCGC]
U.S. Environmental Protection Agency [EPA]
National Institutes of Environmental Health Sciences [NIEHS]
National Toxicology Program [NTP]
U.S. Food and Drug Administration [FDA]
Apoptosis is a process of programmed cell death and plays a central role in the development of multicellular organisms. It is a highly regulated process and induces cell death by activating caspases, which are the members of cysteine aspartic acid-specific protease (caspase) family. Caspases involved in apoptosis are classified by their mechanism of action as initiator caspases (caspase-2, -8, -9 and -10) and executioner caspases (caspase-3, -6, and -7). Inhibition of apoptosis results in number of cancers, autoimmune diseases, inflammatory diseases and viral infection. To identify small molecule compounds that induce apoptosis, a homogeneous, luminescent Caspase-Glo 3/7 assay was used. Wild type CHO-K1 cells were used to screen Tox21 libraries for identifying caspase-3/7 activity inducers. Also cytotoxicity of the compounds was tested in parallel by measuring the cell viability using CellTiter-Fluor assay system in the same wells.
Tox21 Assay Protocol Summary:
CHO-K1 cells were dispensed at 1,500 per well in 5uL of culture medium into white solid bottom 1536-well plates (Corning Life Sciences, Corning, NY) using a Multidrop Combi (Thermo Scientific, Waltham, MA) dispenser. The assay plates were incubated at 37 C and 5% CO2 for 5hr, and then 23nL of compounds dissolved in DMSO and positive control were transferred using a Pintool station (Wako, San Diego, CA). The assay plates were incubated at 37C and 5% CO2 for 17hr. For cytotoxicity read, after 16hr incubation at 37C, 1uL CellTiter-Fluor reagent (Promega Corporation, Madison, WI) was added to each well of the assay plates using Flying Reagent Dispenser (FRD, Aurora Discovery, San Diego, CA). After 1hr incubation at 37C and 5% CO2, the fluorescence signal was quantified using a ViewLux plate reader (PerkinElmer, Shelton, CT).
Potency is read from the fitted curve at half-maximal effect.

Structure (SMILES) | Potency
O=C(Cn1ccnc1[N+](=O)[O-])NCCO | inactive
CCC1(CO)COCOC1 | inactive
Cc1ccccc1N=C(N)Nc1ccccc1C | inactive
c1ccc(C[n+]2cccc3ccccc32)cc1 | inactive
OCCN1CCN(CCCN2c3ccccc3Sc3ccc(Cl)cc32)CC1 | 29.8 µM (active)
Cc1cscn1 | inactive
CC=C(Cl)Cl | inactive
O=C(O)CCc1nc(-c2ccccc2)c(-c2ccccc2)o1 | inactive
CN(C)CCC=C1c2ccccc2C=Cc2ccccc21 | inactive
CCOc1ccc(Cc2nccc3cc(OCC)c(OCC)cc23)cc1OCC | 11.9 µM (active)
CNC(=O)c1cnn(-c2nc(N)c3ncn([C@@H]4O[C@H](CO)[C@@H](O)[C@H]4O)c3n2)c1 | inactive
CCCCCCCCCCCCCCN(CCO)CCO | 27.3 µM (active)
Cc1ccc(OC(=O)c2ccccc2O)cc1 | inactive
Cc1cc(C)c(N)cc1C | inactive
CC(=O)OCC[N+](C)(C)C | inactive
Cc1ccc(C(C)(C)O)cc1 | inactive
CCC(OCCCOC)OC(C)=O (stereo not given) | inactive
Cc1ccccc1S | inactive
O=C=Nc1ccc(Cl)c(Cl)c1 | inactive
CCCCOc1ccc(OCCCN2CCOCC2)cc1 | inactive

Structure (SMILES) | Potency
Cc1cc(=O)c2c(O)c3c(O)cc(=O)c4c3c3c(cc(O)c1c23)C(C)(C)C=4O | 2.59 µM (active)
CCC1CO1 (stereo not given) | inactive
CCCCCC[C@@H](O)C/C=C\CCCCCCCC(=O)O | inactive
CCCCCCC(C)(C)C(=O)O | inactive
Nc1ncnc2c1ncn2[C@H]1CC[C@@H](CO)O1 | inactive
CC1(C)[C@@H](OC(=O)CCC(=O)O)CC[C@]2(C)[C@H]3C(=O)C=C4[C@@H]5C[C@@](C)(C(=O)O)CC[C@]5(C)CC[C@@]4(C)[C@]3(C)CC[C@@H]12 | inactive
CN1C(=O)N(c2ccccc2Br)Cc2cnc(Nc3ccc4c(c3)OCC(CO)O4)nc21 (stereo not given) | 24.3 µM (active)
CCC1NC(=O)c2cc(S(N)(=O)=O)c(Cl)cc2N1 (stereo not given) | inactive
CC(=O)c1ccc([N+](=O)[O-])cc1 | inactive
CN1CCCC(n2nc(Cc3ccc(Cl)cc3)c3ccccc3c2=O)CC1 (stereo not given) | 29.8 µM (active)
O=c1[nH]ncc2ccccc12 | inactive
Nc1cccc2c1CN(C1CCC(=O)NC1=O)C2=O (stereo not given) | inactive
COC(=O)CS | inactive
CCOC(=O)c1ccc(C#Cc2ccc3c(c2)C(C)(C)CCS3)nc1 | inactive
O=C(/C=C/c1ccc(O)c(O)c1)O[C@@H]1C[C@@](OC(=O)/C=C/c2ccc(O)c(O)c2)(C(=O)O)C[C@@H](O)[C@@H]1O | inactive
CCN(CC)CCNC(=O)COc1ccc(OC)cc1 | inactive
CO/N=C(/C(=O)N[C@@H]1C(=O)N2C(C(=O)O)=C(COC(N)=O)CS[C@H]12)c1ccco1 | inactive
CC1(C)[C@H](C(=O)O)N2C(=O)C[C@H]2S1(=O)=O | inactive
CCOC(=O)[C@H](CCc1ccccc1)N[C@@H](C)C(=O)N(CC(=O)O)C1Cc2ccccc2C1 | inactive
C/C=C/C=C/C=O | inactive
